Measured values reported in PubChem BioAssay AID624093 (National Center for Advancing Translational Sciences (NCATS), 2012).
Records with an inconclusive call do not appear. Active and inactive are the calls of the source. The call rests on the fitted dose curve; in most records, active means well fitted inhibition curve with a large enough effect; inconclusive means small, poorly fitted or top-dose-only effect; inactive means flat fitted curve, though single readings scatter.

target: Dual specificity tyrosine-phosphorylation-regulated kinase 1A (Homo sapiens) (UniProt Q13627); assay: Confirmation Assay for Inhibitors of Dyrk1a (Kinase-Glo Assay): KU probe; conditions: Kinase-Glo ATP luminescence; series mostly up to 76.9 µM
In short: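 Luminescent Kinase-Glo read-out of ATP left after a 2 h room-temperature reaction of 5nM Dyrk1A with 2uM ATP and 8uM DYRKtide. Buffer: 25mM Tris-HCl pH 7.5, 10mM MgCl2, 0.5mM EGTA, 5mM cysteine, 0.01% Triton X-100.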

Potency, active:
c1nc(NCC2CCOC2)c2cc(-c3ccc4c(c3)OCO4)ccc2n1 (configuration not stated) 92.3 nM
Cc1c(-c2ccnc(NCc3ccc(Cl)cc3)n2)sc(=O)n1C 164 nM
c1nc(NCCc2cnc[nH]2)c2cc(-c3ccc4c(c3)OCO4)ccc2n1 328 nM
CCCN(C)c1ncnc2ccc(-c3ccc4c(c3)OCO4)cc12 260 nM
O=C(O)c1ccc(-c2ccc3ncnc(N4CCOCC4)c3c2)o1 26000 nM

Potency, inactive:
CN(C)c1ccc(-c2nccc(NCc3ccc(Cl)c(Cl)c3)n2)cc1
COc1ccc(-c2nccc(NCc3ccc(Cl)c(Cl)c3)n2)cc1
